Assay results published in PubChem BioAssay AID1159580 (chemical genetic matrix, 2015).
“And” between values parts separate entries of the source, which are not always exact repeats. Equal entries are not always repeated. Among all 5,500 compounds or so, about 2,000 (36%) were called active. Inconclusive results (about 18%) are left out. Rule as the data show it: active = normalized growth mostly below about 0.91 (no sharp cut-off); inconclusive = no clear call, values can overlap the other calls; inactive = mostly above about 0.92. The list shows a part of the results.

Assay: chemical genetic growth profiling, strain panel (AID 1159580);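 also: tested at 20 µM; growth read once vehicle control cultures reached saturation at 30 °C; 1 = growth at the plate median or of vehicle wells; lower values mean less growth of the strain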
Conditions: S. cerevisiae deletion strains, growth OD

Measured: normalized growth

O=C(O[C@@H]1Cc2c(O)cc(O)cc2O[C@@H]1c1cc(O)c(=O)c2c(O)c(O)cc([C@H]3Oc4cc(O)cc(O)c4C[C@H]3OC(=O)c3cc(O)c(O)c(O)c3)c2c1)c1cc(O)c(O)c(O)c1
0.59 (active) and 1.02 (inactive): locus YJL095W, strain BCK1, stronger effect = lower value
active: locus YAL013W, strain DEP1, stronger effect = lower value 0.633 | locus YAL021C, strain ccr4, stronger effect = lower value 0.0843 | locus YAL026C, strain drs2, stronger effect = lower value 0.432 | locus YAL030W, strain snc1, stronger effect = lower value 0.604 | locus YBL061C, strain skt5, stronger effect = lower value 0.513 | locus YBR009C, strain hhf1, stronger effect = lower value 0.434 | locus YBR023C, strain chs3, stronger effect = lower value 0.43 | locus YBR231C, strain swc5, stronger effect = lower value 0.418 | locus YBR279W, strain paf1, stronger effect = lower value 0.554 | locus YCL011C, strain gbp2, stronger effect = lower value 0.509 | locus YCL016C, strain dcc1, stronger effect = lower value 0.754 | locus YCL061C, strain MRC1, stronger effect = lower value 0.724 | locus YCL069W, strain vba3, stronger effect = lower value 0.776 | locus YCR088W, strain abp1, stronger effect = lower value 0.892 | locus YDL005C, strain med2, stronger effect = lower value 0.821 | locus YDL035C, strain GPR1, stronger effect = lower value 0.658 | locus YDL040C, strain nat1, stronger effect = lower value 0.868 | locus YDL074C, strain BRE1, stronger effect = lower value 0.58 | locus YDL101C, strain DUN1, stronger effect = lower value 0.706 | locus YDL134C, strain PPH21, stronger effect = lower value 0.741 | locus YDR069C, strain doa4, stronger effect = lower value 0.105 | locus YDR137W, strain rgp1, stronger effect = lower value 0.485 | locus YDR150W, strain NUM1, stronger effect = lower value 0.851 | locus YDR159W, strain sac3, stronger effect = lower value 0.735 | locus YDR162C, strain NBP2, stronger effect = lower value 0.344 | locus YDR195W, strain ref2 0.76 | locus YDR297W, strain sur2, stronger effect = lower value 0.45 | locus YDR334W, strain swr1, stronger effect = lower value 0.468 | locus YDR335W, strain msn5, stronger effect = lower value 0.604 | locus YDR502C, strain sam2, stronger effect = lower value 0.866 | locus YEL003W, strain gim4, stronger effect = lower value 0.527 | locus YEL037C, strain rad23, stronger effect = lower value 0.686 | locus YEL061C, strain CIN8, stronger effect = lower value 0.817 | locus YER015W, strain faa2, stronger effect = lower value 0.305 | locus YER016W, strain bim1, stronger effect = lower value 0.823 | locus YER111C, strain swi4, stronger effect = lower value 0.692 | locus YER155C, strain BEM2 (second series), stronger effect = lower value 0.836 | locus YER167W, strain BCK2, stronger effect = lower value 0.896 | locus YFR010W, strain ubp6, stronger effect = lower value 0.571 | locus YGL086W, strain mad1, stronger effect = lower value 0.893 | locus YGL167C, strain pmr1, stronger effect = lower value 0.551 | locus YGL173C, strain kem1, stronger effect = lower value 0.181 | locus YGL240W, strain doc1, stronger effect = lower value 0.693 | locus YGL248W, strain PDE1, stronger effect = lower value 0.681 | locus YGL253W, strain hxk2, stronger effect = lower value 0.555 | locus YGR078C, strain PAC10, stronger effect = lower value 0.787 | locus YGR135W, strain pre9, stronger effect = lower value 0.828 | locus YGR229C, strain SMI1, stronger effect = lower value 0.0949 | locus YHR013C, strain ard1, stronger effect = lower value 0.322 | locus YHR027C, strain rpn1, stronger effect = lower value 0.186 | locus YHR129C, strain ARP1, stronger effect = lower value 0.845 | locus YHR142W, strain chs7, stronger effect = lower value 0.493 | locus YIL066C, strain RNR3, stronger effect = lower value 0.509 | locus YIL073C, strain SPO22, stronger effect = lower value 0.196 | locus YJL092W, strain hpr5, stronger effect = lower value 0.856 | locus YJL095W, strain BCK1 (second series), stronger effect = lower value 0.269 | locus YJL129C, strain trk1, stronger effect = lower value 0.812 | locus YJL154C, strain vps35, stronger effect = lower value 0.842 | locus YJL164C, strain tpk1, stronger effect = lower value 0.419 | locus YJL166W, strain qcr8, stronger effect = lower value 0.371 | locus YJL187C, strain SWE1 (second series), stronger effect = lower value 0.512 | locus YJL187C, strain SWE1, stronger effect = lower value 0.457 | locus YJR043C, strain POL32, stronger effect = lower value 0.599
inactive: locus YBR021W, strain FUR4, stronger effect = lower value 0.986 | locus YBR171W, strain sec66, stronger effect = lower value 0.918 | locus YBR229C, strain ROT2, stronger effect = lower value 0.981 | locus YCL029C, strain bik1, stronger effect = lower value 0.966 | locus YDL185W, strain tfp1, stronger effect = lower value 0.995 | locus YDL192W, strain arf1, stronger effect = lower value 0.955 | locus YDR001C, strain nth1, stronger effect = lower value 0.962 | locus YDR101C, strain arx1, stronger effect = lower value 1 | locus YDR318W, strain mcm21, stronger effect = lower value 0.981 | locus YDR388W, stronger effect = lower value 1.01 | locus YDR392W, strain spt3, stronger effect = lower value 0.81 | locus YEL061C, strain CIN8 (second series), stronger effect = lower value 0.915 | locus YER110C, stronger effect = lower value 1.04 | locus YER155C, strain BEM2, stronger effect = lower value 1 | locus YGL078C, strain dbp3, stronger effect = lower value 1.02 | locus YGL227W, strain vid30, stronger effect = lower value 0.989 | locus YGR252W, strain gcn5, stronger effect = lower value 0.896 | locus YHR079C, strain IRE1 (second series), stronger effect = lower value 1.01 | locus YHR079C, strain IRE1, stronger effect = lower value 1.04 | locus YHR094C, strain hxt1, stronger effect = lower value 1.04 | locus YHR200W, strain rpn10, stronger effect = lower value 0.969 | locus YIL125W, strain kgd1, stronger effect = lower value 1.04 | locus YIR030C, strain dcg1, stronger effect = lower value 1.03 | locus YJL115W, strain asf1, stronger effect = lower value 0.91 | locus YJL134W, strain LCB3, stronger effect = lower value 0.965 | locus YJL168C, strain set2, stronger effect = lower value 1.01 | locus YJR066W, strain TOR1, stronger effect = lower value 0.96
0.856 (active) and 1.02 (inactive): locus YHR030C, strain SLT2, stronger effect = lower value
